# The supplement of paper PMC6897291
# Where a name gives a salt, the structure may show the parent alone.
# Legend:
# U-2932 [1] = assay: growth inhibition by drug alone (1 - RLU/untreated control) (fraction); higher = stronger inhibition; conditions: 177Lu-lilotomab satetraxetan 0 ug/ml
# How it was run: (§1)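 RIVA or U-2932 cells, untreated or pretreated 18 h with a radiolabelled anti-CD37 antibody conjugate (~600 MBq/mg; 0.5 µg/ml RIVA, 1 µg/ml U-2932), were washed and seeded at 3,000 cells/well on plates pre-printed with the Selleck Cambridge Cancer Compound library. Doses were 10/100 nM (RIVA) or 10/1,000 nM (U-2932). RealTime-Glo luminescence was read daily from day 3 after 1 h at 37°C. Growth inhibition is 1 − RLU/mean of 48 untreated no-drug wells per plate.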
# RIVA [2] = assay: as above; conditions: 177Lu-lilotomab satetraxetan 0 ug/ml
# How it was run: as §1
# U-2932 [3] = assay: growth inhibition by drug plus 177Lu-lilotomab satetraxetan (1 - RLU/untreated control) (fraction); higher = stronger inhibition; conditions: 177Lu-lilotomab satetraxetan 1 ug/ml
# How it was run: as §1
# RIVA [4] = assay: as above; conditions: 177Lu-lilotomab satetraxetan 0.5 ug/ml
# How it was run: as §1
SMILES,"growth inhibition by drug alone (U-2932 [1]; 10 nM, time (day): 3)","growth inhibition by drug alone (U-2932 [1]; 10 nM, time (day): 4)","growth inhibition by drug alone (U-2932 [1]; 10 nM, time (day): 5)","growth inhibition by drug alone (U-2932 [1]; 10 nM, time (day): 6)","growth inhibition by drug alone (U-2932 [1]; 1000 nM, time (day): 3)","growth inhibition by drug alone (U-2932 [1]; 1000 nM, time (day): 4)","growth inhibition by drug alone (U-2932 [1]; 1000 nM, time (day): 5)","growth inhibition by drug alone (U-2932 [1]; 1000 nM, time (day): 6)","growth inhibition by drug alone (RIVA [2]; 10 nM, time (day): 3)","growth inhibition by drug alone (RIVA [2]; 10 nM, time (day): 4)","growth inhibition by drug alone (RIVA [2]; 10 nM, time (day): 5)","growth inhibition by drug alone (RIVA [2]; 10 nM, time (day): 6)","growth inhibition by drug alone (RIVA [2]; 100 nM, time (day): 3)","growth inhibition by drug alone (RIVA [2]; 100 nM, time (day): 4)","growth inhibition by drug alone (RIVA [2]; 100 nM, time (day): 5)","growth inhibition by drug alone (RIVA [2]; 100 nM, time (day): 6)","growth inhibition by drug plus 177Lu-lilotomab satetraxetan (U-2932 [3]; 10 nM, time (day): 3)","growth inhibition by drug plus 177Lu-lilotomab satetraxetan (U-2932 [3]; 10 nM, time (day): 4)","growth inhibition by drug plus 177Lu-lilotomab satetraxetan (U-2932 [3]; 10 nM, time (day): 5)","growth inhibition by drug plus 177Lu-lilotomab satetraxetan (U-2932 [3]; 10 nM, time (day): 6)","growth inhibition by drug plus 177Lu-lilotomab satetraxetan (U-2932 [3]; 1000 nM, time (day): 3)","growth inhibition by drug plus 177Lu-lilotomab satetraxetan (U-2932 [3]; 1000 nM, time (day): 4)","growth inhibition by drug plus 177Lu-lilotomab satetraxetan (U-2932 [3]; 1000 nM, time (day): 5)","growth inhibition by drug plus 177Lu-lilotomab satetraxetan (U-2932 [3]; 1000 nM, time (day): 6)","growth inhibition by drug plus 177Lu-lilotomab satetraxetan (RIVA [4]; 10 nM, time (day): 3)","growth inhibition by drug plus 177Lu-lilotomab satetraxetan (RIVA [4]; 10 nM, time (day): 4)","growth inhibition by drug plus 177Lu-lilotomab satetraxetan (RIVA [4]; 10 nM, time (day): 5)","growth inhibition by drug plus 177Lu-lilotomab satetraxetan (RIVA [4]; 10 nM, time (day): 6)","growth inhibition by drug plus 177Lu-lilotomab satetraxetan (RIVA [4]; 100 nM, time (day): 3)","growth inhibition by drug plus 177Lu-lilotomab satetraxetan (RIVA [4]; 100 nM, time (day): 4)","growth inhibition by drug plus 177Lu-lilotomab satetraxetan (RIVA [4]; 100 nM, time (day): 5)","growth inhibition by drug plus 177Lu-lilotomab satetraxetan (RIVA [4]; 100 nM, time (day): 6)"
COc1cc2ncnc(Nc3cccc(Br)c3)c2cc1OC,0.0352,0.0294,-0.0462,-0.213,-0.0358,-0.00581,-0.044,-0.226,-0.0227,0.0203,-0.0662,-0.376,-0.0939,-0.0578,-0.0794,-0.167,-0.0269,-0.00153,0.00885,0.0642,-0.0997,0.0384,0.0191,0.0515,0.308,0.458,0.483,0.516,0.349,0.482,0.487,0.467
CC#C[C@]1(O)CC[C@H]2[C@@H]3CCC4=CC(=O)CCC4=C3[C@@H](c3ccc(N(C)C)cc3)C[C@@]21C [Mifepristone (Mifeprex)],-0.0691,-0.0767,-0.047,0.0535,-0.0327,-0.0148,-0.0455,0.0917,-0.296,-0.283,-0.273,-0.268,-0.146,-0.253,-0.254,-0.235,-0.019,0.0308,0.0649,0.159,-0.0642,-0.00915,0.0416,0.233,0.413,0.477,0.486,0.497,0.391,0.438,0.445,0.436
C=CC[C@@H]1/C=C(\C)C[C@H](C)C[C@H](OC)[C@H]2O[C@@](O)(C(=O)C(=O)N3CCCC[C@H]3C(=O)O[C@H](/C(C)=C/[C@@H]3CC[C@@H](O)[C@H](OC)C3)[C@H](C)[C@@H](O)CC1=O)[C@H](C)C[C@@H]2OC [FK-506 (Tacrolimus)],0.267,0.364,0.442,0.532,0.227,0.39,0.449,0.553,0.737,0.636,0.618,0.602,0.867,0.796,0.777,0.783,0.323,0.406,0.478,0.594,0.206,0.367,0.459,0.574,0.801,0.806,0.834,0.875,0.87,0.859,0.89,0.913
CC(C)C(=O)Nc1ccc([N+](=O)[O-])c(C(F)(F)F)c1 [Flutamide (Eulexin)],0.147,0.0928,0.0103,-0.0414,0.15,0.123,0.105,0.0519,0.122,0.106,0.0768,-0.0242,-0.044,0.0232,0.0258,-0.0163,0.105,0.202,0.26,0.327,0.175,0.211,0.291,0.385,0.611,0.616,0.649,0.663,0.534,0.562,0.599,0.626
COc1nc(C)cnc1NS(=O)(=O)c1cccnc1-c1ccc(-c2nnco2)cc1 [Zibotentan (ZD4054)],-0.02,-0.0119,-0.0937,-0.23,-0.0348,-0.00699,-0.0784,-0.143,0.00676,-0.0294,-0.0678,-0.248,-0.0338,-0.0394,-0.0583,-0.115,-0.0217,0.0145,0.00284,0.0711,-0.0714,0.0154,-0.0042,-0.0452,0.387,0.514,0.537,0.542,0.388,0.485,0.494,0.461
C[N+](C)([O-])CCNc1ccc(NCC[N+](C)(C)[O-])c2c1C(=O)c1c(O)ccc(O)c1C2=O [Banoxantrone dihydrochloride],-0.0281,-0.0255,-0.149,-0.168,-0.0598,-0.0493,-0.082,-0.106,-0.171,-0.248,-0.397,-0.545,-0.338,-0.41,-0.557,-0.705,-0.00903,0.0168,0.0134,-0.00428,0.0744,0.142,0.219,0.381,0.391,0.472,0.484,0.498,0.446,0.551,0.571,0.588
CN(C)Cc1c(C(=O)NCCOc2ccc(C(=O)NO)cc2)oc2ccccc12,0.0311,0.0492,0.0509,-0.0158,0.972,0.985,0.987,0.988,-0.0928,-0.0394,-0.0793,-0.251,0.392,0.295,0.256,0.158,0.0477,0.0589,0.111,0.194,0.988,0.989,0.99,0.991,0.524,0.628,0.645,0.659,0.926,0.925,0.931,0.938
